Screening data (PubChem BioAssay)
Most compounds without a hit are left out; they make up all but 3.1% or so of the library.
Calb FLC – C. albicans growth inhibition with fluconazole, primary screen, CaCi-2 strain, Alamar Blue fluorescence; C. albicans CaCi-2 (fluconazole-resistant clinical isolate) + fluconazole, 48 h; growth inhibition, % (concentration not given with the values); actives 0.57% (n = 300,000); AID 1979, 2009;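 active means growth inhibition above about 58% in most replicates, limit read from the data, passing the limit was not always enough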;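 further: all wells also contain fluconazole at 8 µg/ml as a sub-toxic cotreatment; 0% = median of DMSO wells and 100% = median of geldanamycin control wells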
ATG4B inh – ATG4B protease inhibitors, primary screen, biochemical, fluorescence, uHTS | ATG4B cleavage of LC3-PLA2, NBD-HPC fluorescence, 1 h | inhibition, % at 8.33 µM | actives 0.51% (n = 340,000) | AID 504462, 2011; in the data active means inhibition above about 40%
FAS TE block – FAS thioesterase domain inhibitors, primary screen, biochemical, fluorescence intensity, uHTS. Fatty acid synthase (Homo sapiens), P49327. recombinant FAS-TE, OMFH fluorogenic substrate, fluorescence endpoint. inhibition, % at 15 µM. actives 0.67% (n = 360,000);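 active means compounds whose normalised, plate-corrected inhibition of enzyme fluorescence in the single-dose primary screen is 50% or more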;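 further: 0% = DMSO with enzyme and 100% = substrate without enzyme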
NadD block – inhibitors of S. aureus NadD, primary screen, biochemical, colorimetric, uHTS; purified NadD enzyme, colorimetric absorbance read-out; inhibition, % at 20 µM; actives 0.78% (n = 360,000); AID 602399, 2012; in the data active means inhibition above about 26%
Mot1-301 SUMO – yeast Mot1-301 growth rescue at high temperature, primary screen, SUMOylation pathway inhibitor project, S. cerevisiae, ATP luminescence, 38.5C | S. cerevisiae Mot1-301 growth rescue; percent above DMSO median, 100 means doubled | growth rescue, % at 18.8 µM | actives 1% (n = 320,000);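 active means every valid replicate shows activation above 250% relative to neutral control wells; inactive means the rest, any valid replicate at or below 250%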;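 further: OY570 slx delta 5 strain wells were the positive control but not used for scaling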
FAS-TE inh conf – FAS thioesterase domain inhibitors, confirmation, biochemical, fluorescence intensity, single concentration. shares compounds with FAS TE block. actives 45% (n = 2,300). AID 624325, 2012. inhibition, % at 15 µM. recombinant FAS-TE, OMFH fluorogenic substrate;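 active means compounds inhibiting the enzyme by at least 50% at 15 µM in any one of the replicates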;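 further: 0% = enzyme with DMSO only and 100% = wells lacking enzyme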
* marks the source's active call; other numbers are inactive results; . = not tested or not shown.

SMILES	Calb FLC	ATG4B inh	FAS TE block	NadD block	Mot1-301 SUMO	FAS-TE inh conf
O=C(O)c1ccc(C2Nc3ccccc3C(=O)N2Cc2ccccc2)cc1 (stereo not given)	-1	-2	-2	-10	-1	.
CCOC1=C2[C@H](c3ccccc3Cl)N(S(=O)(=O)c3ccc(C)cc3)C[C@H]2C(C#N)(C#N)C(C#N)(C#N)C1	.	.	76*	10	.	14
Cc1ccc(S(=O)(=O)/N=C(\Sc2ccccc2)c2ccccc2)cc1	9	4	63*	-8	-5	51*
CC(C)c1ccc(NC(=O)c2csnn2)cc1	7	-4	1	8	31	.
Cc1ccc(S(=O)(=O)NCCN2CCOCC2)s1	5	-7	-3	-4	17	.
O=C(OCc1ccc([N+](=O)[O-])cc1)C1CCN(S(=O)(=O)c2ccccc2)CC1	22	-5	60*	-6	5	60*
CSc1nc2n(n1)C(c1cccc(F)c1)C(C(=O)Nc1ccc(C)cc1C)=C(C)N2 (stereo not given)	-1	-9	-5	1	-9	.
O=C(NC(C(=O)N/N=C/c1cc([N+](=O)[O-])ccc1O)c1n[nH]c(=O)c2ccccc12)c1ccccc1 (stereo not given)	16	-3	67*	20	-10	78*
CCOC(=O)Cc1nnc(NC(=O)c2ccccc2OC)s1	1	-4	-9	-2	-16	.
CCN(CC)S(=O)(=O)c1cccc(-c2n[nH]c(=S)n2/N=C/c2ccc(OC(F)F)cc2)c1	7	-1	52*	13	2	44
CN(C)CCCNC(=O)CC1C[C@H](C(=O)N2CCOCC2)[C@@]2(CCC3CCCC3)c3[nH]c4ccccc4c3CCN2C1=O (stereo not given in full)	.	-4	78*	-6	-24	86*
O=C(/C=C/c1cccc([N+](=O)[O-])c1)NCCSCc1ccc(Cl)cc1	-48	23	54*	-1	16	51*
Cc1ccc(NC(=O)C2=C(c3ccccc3)S(=O)(=O)CCS2(=O)=O)cc1	17	-3	75*	-1	168	83*
O=[N+]([O-])c1ccc(Cn2cc(-c3cccc(C(F)(F)F)c3)nn2)cc1	15	-3	55*	-7	190	4
Cc1ccc(S(=O)(=O)N(C)C)cc1-n1c(SCC(=O)Nc2ccccc2)nc2ccccc2c1=O	-12	-4	52*	12	-10	32
O=C(COc1cc([N+](=O)[O-])cc2cccnc12)NCCC1=CCCCC1	18	0	83*	-2	225	87*
CCOC(=O)C1=C(c2ccccc2)Nc2ncnn2C1c1ccc(C(=O)O)cc1 (stereo not given)	2	-3	-9	1	-12	.
Cc1ccc(S(=O)(=O)Oc2ccc(/C=C3/N=C(c4ccccc4)OC3=O)cc2)cc1	-4	-2	54*	19	0	15
CC1=C(C(=O)OCc2ccccc2)C(c2ccccc2OS(=O)(=O)c2ccc(C)cc2)NC(=O)N1CCCC(=O)O (stereo not given)	6	-1	.	.	1	.
O=C(Nc1nc(-c2ccccc2)cs1)c1ccc2c(=O)n3c(nc2c1)CCCCC3	-14	-4	62*	14	-7	15
O=C(CSc1nc2ccccc2[nH]1)NCc1ccco1	14	3	-11	9	1	.
COc1ccc(NC(=O)N2CCCC(c3ccccc3)C2)cc1 (stereo not given)	20	-3	-2	-6	386	.
O=C(CSc1nnnn1-c1ccccc1)Nc1ccccc1	0	2	1	-4	2	.
COc1ccc(C(=O)O)cc1NC(=S)NC(=O)c1ccc(-c2ccc(Cl)cc2)o1	11	-6	58*	25	.	66*
O=c1c(O)c(-c2ccccc2)oc2cc(O)cc(O)c12	.	-19	1	-3	.	.
SMILES	Calb FLC	ATG4B inh	FAS TE block	NadD block	Mot1-301 SUMO	FAS-TE inh conf
O=C(CNc1cc(S(=O)(=O)N2CCCC2)ccc1OCC(F)(F)F)Nc1ccc(SC(F)F)cc1	4	-9	65*	2	1	56*
CN(CCc1ccccc1)C(=O)c1ccc(NC(=O)Cc2ccc(NC(=O)C3CCCN(S(=O)(=O)c4cccc([N+](=O)[O-])c4)C3)cc2)cc1 (stereo not given)	.	4	72*	21	.	22
COc1ccc(S(=O)(=O)N(C(=O)c2ccco2)c2cc3sc(=O)oc3c3ccccc23)cc1	23	-8	90*	13	-18	33
C[C@H](CO)N1C[C@H](C)[C@H](CN(C)S(=O)(=O)c2ccc(Cl)cc2)OCc2ccccc2-c2c(n(C)c3ccccc23)C1=O	.	.	69*	6	.	28
CCN1C(=O)[C@H]2[C@@H](c3ccc(C)cc3)N3C(=O)N(c4ccccc4)C(=O)[C@@]3(Cc3ccc(Cl)cc3)[C@H]2C1=O	17	-5	63*	2	160	32
Cc1ccc(-c2nc3cc(C)c(Br)c(C)n3c2Cc2cccc(Cl)c2)cc1	.	.	-1	7	.	.
Cc1ccc(NC(=O)Cn2ccnc2)cc1C	-14	3	-6	-4	18	.
COC(=O)C1=C(C(=O)OC)[C@]2([C@H]3CC=CCN[C@@H](Cc4ccccc4)C(=O)N3Cc3ccccc3)C=C[C@H]1O2	.	0	54*	3	.	13
CCCCC(=O)Nc1ccccc1C(=O)OCC(=O)c1ccc2c(c1)OCCO2	-6	19	56*	1	110	30
COc1ccc2c(c1OC)C(C1c3c(cc4c(c3OC)OCO4)CCN1C)OC2=O (stereo not given)	-8	2	-8	-6	10	.
Nc1ccc(Br)cc1Br	8	17	-3	-7	2	.
O=c1c2ccccc2c(C=Nc2cccc(S(=O)(=O)NC3=NCCCCC3)c2)c(O)n1Cc1ccccc1	-1	-10	65*	21	-21	5
CCCCn1c(N)c(N(C(=O)CSc2nnnn2-c2ccccc2C)C2CCCC2)c(=O)[nH]c1=O	.	-11	0	-3	.	.
CCn1c(=O)c([N+](=O)[O-])c(N2CCSCC2)c2ccccc21	-3	17	15	-6	41	.
